Source: ChEMBL document CHEMBL3988442, “University of Dundee, Small-Polar-MMV Screening Library” (2021)

Target: T1, Methionyl-tRNA synthetase, putative (Leishmania donovani (strain BPK282A1)) (UniProt E9BF75)
T1 sequence (whole entry): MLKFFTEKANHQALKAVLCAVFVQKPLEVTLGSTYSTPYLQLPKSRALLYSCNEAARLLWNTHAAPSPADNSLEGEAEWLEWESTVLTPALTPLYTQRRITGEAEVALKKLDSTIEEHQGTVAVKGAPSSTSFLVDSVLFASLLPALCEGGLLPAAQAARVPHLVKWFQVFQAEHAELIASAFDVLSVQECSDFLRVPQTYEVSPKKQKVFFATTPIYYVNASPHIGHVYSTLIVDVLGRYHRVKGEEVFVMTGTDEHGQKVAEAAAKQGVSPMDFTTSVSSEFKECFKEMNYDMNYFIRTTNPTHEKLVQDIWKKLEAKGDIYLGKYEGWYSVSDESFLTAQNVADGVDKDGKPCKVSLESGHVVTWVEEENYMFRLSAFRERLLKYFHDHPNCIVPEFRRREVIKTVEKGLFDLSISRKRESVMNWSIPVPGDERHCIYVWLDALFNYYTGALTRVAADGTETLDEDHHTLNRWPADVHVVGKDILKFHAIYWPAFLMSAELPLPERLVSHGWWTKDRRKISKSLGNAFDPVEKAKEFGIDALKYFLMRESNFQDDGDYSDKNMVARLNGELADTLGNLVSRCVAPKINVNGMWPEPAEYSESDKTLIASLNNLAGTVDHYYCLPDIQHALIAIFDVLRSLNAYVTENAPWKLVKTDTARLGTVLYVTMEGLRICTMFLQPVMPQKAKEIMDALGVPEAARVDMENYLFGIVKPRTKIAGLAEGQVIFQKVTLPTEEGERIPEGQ
Assay: Leishmania donovani Methionine tRNA synthetase (LdMetRS):v7. Dose response assay
Assay type: functional
Set-up: conc 80 nM, time 150 minutes

## CCc1cccc(Nc2nc(NCCO)c3sccc3n2)c1
MAX_EFFECT 17.21470019
  PXC50: < 4
MAX_EFFECT 27.31277533
  PXC50: < 4
MAX_EFFECT 37.39669421
  PXC50: < 4

## NS(=O)(=O)c1cc(Cl)cc(Cl)c1
MAX_EFFECT 24.26470588
  PXC50: < 3
MAX_EFFECT 31.80778032
  PXC50: < 3
MAX_EFFECT 47.99235182
  PXC50: < 2.7

## OCCNc1ccnc(Nc2cccc(F)c2)n1
MAX_EFFECT 29.67244701
  PXC50: < 4
MAX_EFFECT 30.83700441
  PXC50: < 4
MAX_EFFECT 32.02479339
  PXC50: < 4

## COc1cccc(-c2noc3c2CN(c2ncnc4c2CCC4)CC3)c1
MAX_EFFECT 38.4057971
  PXC50: < 4
MAX_EFFECT 40.13605442
  PXC50: < 4
MAX_EFFECT 45.70928196
  PXC50: < 4

## CN(c1ncnc2ccccc12)C1CCCN(c2cccnn2)C1 (configuration not stated)
BOTTOM 0.59496429, HILLSLOPE 1.142527095, MAX_EFFECT 61.72248804, TOP 100.0
  PXC50: 4.15
BOTTOM 4.775047561, HILLSLOPE 1.968197794, MAX_EFFECT 73.89635317, TOP 73.89635317
  PXC50: 4.48
BOTTOM 7.086189247, HILLSLOPE 1.125976509, MAX_EFFECT 60.07005254, TOP 100.0
  PXC50: 4.1
BOTTOM 8.519162934, HILLSLOPE 1.512392504, MAX_EFFECT 75.36231884, TOP 100.0
  PXC50: 4.28
BOTTOM -1.496045735, HILLSLOPE 1.12468747, MAX_EFFECT 69.3877551, TOP 100.0
  PXC50: 4.34

## CCc1ccc(-c2cc(C(F)(F)F)nc(N3CCC(N)CC3)n2)cc1
BOTTOM 0.706388919, HILLSLOPE 2.15610203, MAX_EFFECT 103.8387716, TOP 100.0
  PXC50: 4.56
BOTTOM 1.827311561, HILLSLOPE 2.684909792, MAX_EFFECT 98.40510367, TOP 100.0
  PXC50: 4.35
BOTTOM 4.066049008, HILLSLOPE 2.434171465, MAX_EFFECT 89.60138648, TOP 100.0
  PXC50: 4.34
BOTTOM 4.927859372, HILLSLOPE 1.513560957, MAX_EFFECT 87.5, TOP 100.0
  PXC50: 4.46
BOTTOM -3.243969643, HILLSLOPE 5.145586142, MAX_EFFECT 85.90604027, TOP 95.73252463
  PXC50: 4.19
